Source: PubChem (National Center for Advancing Translational Sciences (NCATS))
HT1080 IDH1KD tx – kills HT-1080 cells with IDH1 knockdown | HT-1080 IDH1 knockdown viability, ATP luminescence, 48 h | Potency, µM (doses to about 46.1 µM), for inactives: at the highest dose activity, negative = toxicity, hits mostly cytotoxic | 2% of 360,000 active;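 also: potency is read from the fitted curve at half-maximal effect; 0% = DMSO wells and -100% = cell-free medium wells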
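Assay cells: HT-1080 with IDH1 knockdown, 750 per well, RPMI/5% FBS. Exposure: 48 h at 37 °C following 2 h pre-incubation. Read: CellTiter-Glo luminescence; fitted concentration-response, curve class assigned.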
KB-3-1 cytotox – KB-3-1 parental cell cytotoxicity | KB-3-1 viability, CellTiter-Glo ATP luminescence, 72 h | Potency, µM (top dose mostly 46.1 µM), most hits filed as cytotoxic | 1.4% of 400,000 active | AID 1347075; also: potency is read from the fitted curve at half-maximal effect; nearly all actives have a fitted effect of over 60% in size
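KB-3-1 parental drug-naive adenocarcinoma cells in DMEM/10% FBS, incubated 72 h at 37 C with pin-transferred compounds across a concentration series. Viability by CellTiter-Glo luminescence; concentration-response curves fitted after normalization.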
HT1080NT lethal – kills 2HG-producing HT-1080-NT fibrosarcoma cells; AID 686970; HT-1080-NT fibrosarcoma viability, CellTiter-Glo ATP luminescence, 48 h; Potency, µM (series often up to 46.1 µM), inactives show at the top dose activity, negative = less viability, most hits filed as cytotoxic; 1.6% of 360,000 active;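 also: NT is the 2HG producing partner of a matched IDH1 knockdown line; potency is read from the fitted curve at half-maximal effect; 0% = DMSO-treated cells and -100% = media-only wells without cells; nearly all actives have a fitted effect of over 55% in size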
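Toxicity toward the 2HG-producing NT line was scored as %Activity, normalised to DMSO and no-cell wells, from CellTiter-Glo luminescence after 48 hours' treatment.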
IL-1B inflam inh – inflammasome signaling inhibition, IL-1 beta readout; THP-1 LPS/ATP IL-1B secretion, AlphaLISA, 16 h; stronger effect = lower value; activity change, % at 57.5 µM; 4.7% of 360,000 active; in the data active = activity change below about -50%; inconclusive = mostly about -30% to -49%
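THP-1 cells pretreated 1 hr with compounds (up to 57.5 uM final), then stimulated with LPS (250 ng/mL final) plus ATP (1.25 mM final); secreted IL-1B measured by AlphaLISA after 16 hr, decreased signal indicating inhibition.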
KB-V1 cytotox – kills drug-selected multidrug resistant KB-V1 cells; KB-V1 MDR cells viability, CellTiter-Glo, 72 h; Potency, µM (titrated, usually from 46.1 µM), usual class: cytotoxic; 3.4% of 400,000 active; also: potency is read from the fitted curve at half-maximal effect; nearly all actives have a fitted effect of over 60% in size
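Readout: CellTiter-Glo luminescence, 10 min after addition. Cells: KB-V1 MDR subline, 72 h at 37 degrees C with compound. Analysis: corrected, normalized data fitted to concentration-effect curves.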
The depositor's hits bear a star. Hits are enriched below; roughly 8.8% of the tested compounds scored in any of these assays. Unless noted, calls follow the shape of the dose curve; as a rule, active = well fitted curve in the direction sought with a large enough effect; inconclusive = small, poorly fitted or top-dose-only effect, or another doubt; inactive = no such curve, though single readings can be large; an effect the other way counts as inactive or inconclusive. Unless noted, % is scaled to controls: 0 for no effect and ±100 for the full control effect.

`COc1ccc(N2C(=O)CC(Sc3nc4c(cc3C#N)CCC4)C2=O)cc1` (configuration not stated) gave HT1080 IDH1KD tx 17.6%, KB-3-1 cytotox inactive, HT1080NT lethal inconclusive, IL-1B inflam inh -14.1 and KB-V1 cytotox inactive.
`OCC1(Cc2ccc(Cl)cc2)CCN(CC2CC=CCC2)CC1` (configuration not stated) gave HT1080 IDH1KD tx inconclusive, KB-3-1 cytotox inconclusive, HT1080NT lethal -14.0%, IL-1B inflam inh -61.7* and KB-V1 cytotox inconclusive.
For COc1cc2cnc(-c3ccccc3)c(-c3ccc(C(F)(F)F)cc3)c2cc1OC the results were HT1080 IDH1KD tx 6.7%, KB-3-1 cytotox inconclusive, HT1080NT lethal 0.8%, IL-1B inflam inh 20.2 and KB-V1 cytotox inactive.
For O=C(NCCN1CCOCC1)/C(=C/c1ccc(Cl)cc1)NC(=O)c1ccccc1 the results were HT1080 IDH1KD tx 3.2%, KB-3-1 cytotox inactive, HT1080NT lethal 11.4%, IL-1B inflam inh inconclusive and KB-V1 cytotox inactive.
COc1ccc(OC)c2[nH]c(=O)c(CCNC(C)=O)cc12 was read as HT1080 IDH1KD tx 6.4%, KB-3-1 cytotox inactive, HT1080NT lethal 4.4%, IL-1B inflam inh 5.5 and KB-V1 cytotox inactive.
CC(C)CCNC(=O)Cc1ccc(Nc2nc(=S)[nH]c3ccccc23)cc1 was read as HT1080 IDH1KD tx 2.0%, KB-3-1 cytotox inactive, HT1080NT lethal -3.6%, IL-1B inflam inh -65.0* and KB-V1 cytotox inactive.
For CCN(CC)CCCNC1=C(Cl)C(=O)c2ccccc2C1=O the results were HT1080 IDH1KD tx 20.6µM*, KB-3-1 cytotox inactive, HT1080NT lethal inconclusive, IL-1B inflam inh -110.0* and KB-V1 cytotox inconclusive.
Screening COc1ccc(-n2nnnc2S(=O)(=O)Cc2ccc(C(=O)O)cc2)cc1 returned HT1080 IDH1KD tx 7.94µM*, KB-3-1 cytotox inactive, HT1080NT lethal 14.1µM*, IL-1B inflam inh -86.5* and KB-V1 cytotox inactive.
Screening CC(C)/C=C/C(=O)N1CCCC(N2CCN(c3ccccc3F)CC2)C1 (configuration not stated) returned HT1080 IDH1KD tx -4.5%, KB-3-1 cytotox inactive, HT1080NT lethal -2.3%, IL-1B inflam inh 28.1 and KB-V1 cytotox inactive.
Screening Cc1ccc2c(c1)[C@H]1[C@H](CO2)[C@H](c2ccccc2)[C@]2(C)C(=O)Nc3ccccc3C(=O)N12 returned HT1080 IDH1KD tx 6.51µM*, KB-3-1 cytotox inactive, HT1080NT lethal 5.8µM*, IL-1B inflam inh -60.2* and KB-V1 cytotox inconclusive.
COc1ccc(/C=C/C(=O)c2ccccc2O)cc1CN1CCOCC1 was read as HT1080 IDH1KD tx inconclusive, KB-3-1 cytotox inconclusive, HT1080NT lethal inconclusive, IL-1B inflam inh -5.8 and KB-V1 cytotox inactive.
O=Cc1c(Cl)nc2ccccn2c1=O was read as HT1080 IDH1KD tx inconclusive, KB-3-1 cytotox inactive, HT1080NT lethal inconclusive, IL-1B inflam inh -99.1* and KB-V1 cytotox inconclusive.
CSc1ccc(C(=O)C2CCCN(C(=O)c3ccc4c(c3)OCO4)C2)cc1 (configuration not stated) was read as HT1080 IDH1KD tx -6.8%, KB-3-1 cytotox inactive, HT1080NT lethal 1.1%, IL-1B inflam inh 0.0 and KB-V1 cytotox inactive.
N#C/C(=C\C=C\c1ccccc1)C(=O)NCc1ccco1 was read as HT1080 IDH1KD tx inconclusive, KB-3-1 cytotox inactive, HT1080NT lethal inconclusive, IL-1B inflam inh -81.2* and KB-V1 cytotox inactive.
`CCCOC(=O)c1cccc(Nc2nc(-c3cccnc3)nc3ccccc23)c1` gave HT1080 IDH1KD tx inconclusive, KB-3-1 cytotox inconclusive, HT1080NT lethal 25.9µM*, IL-1B inflam inh -98.0* and KB-V1 cytotox inconclusive.
For Cc1cc2c(=Cc3ccc(N(C)C)cc3)c3ccccc3n2[n+]1C the results were HT1080 IDH1KD tx 4.61µM*, KB-3-1 cytotox inactive, HT1080NT lethal 14.6µM*, IL-1B inflam inh -1.9 and KB-V1 cytotox inactive.
